Assay [1] in a line: qHTS profiling for inhibitors of Plasmodium falciparum proliferation (AID 504749). Also: nearly all actives have a fitted effect of over 60% in size.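 As to activity, negative = inhibition: 0% = DMSO vehicle and full inhibition = artemisinin control.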 The conditions noted are these: P. falciparum in erythrocytes, SYBR Green DNA, 72 h. The procedure, abridged:
(§1)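 Each compound contacts P. falciparum-infected red blood cells for 72 h at 37 C; lysis buffer (Tris, EDTA, saponin, Triton X, SYBR Green I) is added and fluorescence measured next morning; values normalized to controls.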
On the technique in general: Quantitative high-throughput screening tests each substance at several concentrations.

The next assay concerns 3D7. Described as above. The note with it: P. falciparum in erythrocytes, SYBR Green DNA, 72 h; series mostly up to 28.7 µM. The method, boiled down:
as §1

A further assay has as its system 7G8. Described as above. The note with it: P. falciparum in erythrocytes, SYBR Green DNA, 72 h; series mostly up to 28.7 µM. The procedure, abridged:
as §1

The test system of a further assay is CP191. The assay is described as above. The note with it: P. falciparum in erythrocytes, SYBR Green DNA, 72 h; series mostly up to 28.7 µM. The procedure, abridged: as §1
The next assay relates to CP192. The description is as above. The note with it: P. falciparum in erythrocytes, SYBR Green DNA, 72 h; series mostly up to 28.7 µM. The method, boiled down:
as §1

The test system of another assay is AA1029. The assay is described as above. The conditions noted are these: P. falciparum in erythrocytes, SYBR Green DNA, 72 h; series mostly up to 28.7 µM. The method, boiled down:
as §1

Another assay has as its system AS120. The assay is described as above. The note with it: P. falciparum in erythrocytes, SYBR Green DNA, 72 h; series mostly up to 28.7 µM. The method, boiled down: as §1
A further assay has as its system ATS189. Described as above. The note with it: P. falciparum in erythrocytes, SYBR Green DNA, 72 h; series mostly up to 28.7 µM. The method, boiled down:
as §1

The test system of the next assay is C2A. Described as above. The note with it: P. falciparum in erythrocytes, SYBR Green DNA, 72 h; series mostly up to 28.7 µM. The method, boiled down: as §1
The test system of another assay is CP185. The description is as above. The conditions noted are these: P. falciparum in erythrocytes, SYBR Green DNA, 72 h; series mostly up to 28.7 µM. The procedure, abridged: as §1
The next assay has as its system CP201. The description is as above. The note with it: P. falciparum in erythrocytes, SYBR Green DNA, 72 h; series mostly up to 28.7 µM. The method, boiled down: as §1
The next assay relates to ATS95. The description is as above. The conditions noted are these: P. falciparum in erythrocytes, SYBR Green DNA, 72 h; series mostly up to 28.7 µM. The procedure, abridged: as §1
For the next assay, the system named is CP194. The assay is described as above. The conditions noted are these: P. falciparum in erythrocytes, SYBR Green DNA, 72 h; series mostly up to 28.7 µM. The procedure, abridged: as §1
Setting [2] is: at 28.7 µM (top of the series), parasite line A.
[3] abbreviates: at 28.7 µM (top of the series), parasite line B.
Where [4] appears, read: at 12.8 µM (top of the series), parasite line A.

Records with an inconclusive call do not appear. Values without a mark were called inactive. The source made the active and inactive calls. Calls follow the shape of the dose curve; as a rule, active = well fitted inhibition curve with a large enough effect; inconclusive = small, poorly fitted or top-dose-only effect; inactive = flat fitted curve, though single readings scatter.
Potency is read from the fitted curve at half-maximal effect.

As for `[Cl-].[Cl-].[Hg+2]`, the Potency is 7.94 µM (active) in assay [1] (parasite line A), 8.91 µM (active) in [1] (parasite line B), 12.6 µM (active) with 3D7 and 11.2 µM (active) in the assay on 7G8. The Potency result in the assay with CP191 and with CP192 was “inactive” in each case.

In the case of `CNC1(c2ccccc2Cl)CCCCC1=O` (centres undefined), the activity, negative = inhibition in [1] (setting [2]) is 12.4%. Further, the Potency entry in the assay with 3D7, in the assay with 7G8, in the assay on AA1029, in the assay with AS120, in the assay with ATS189 and in the assay on C2A was “inactive” throughout. Moreover, the Potency entry in the assay with CP185, in the assay with CP192 and in the assay with CP201 was “inactive” in each case.

On to `O=C1CN(O)C(c2ccccc2)=c2cc(Cl)ccc2=N1`, for which the figures for the activity, negative = inhibition in assay [1] (setting [2]) and in [1] (setting [3]) were 7.13% and 1.2%, respectively. For the same compound, the Potency entry in the assay with 3D7, in the assay on AA1029, with AS120, with ATS189, with ATS95 and with C2A was “inactive” throughout. In addition, the Potency result in the assay on CP185, in the assay with CP191, in the assay on CP192, with CP194 and in the assay with CP201 was “inactive” each time.

As to `O=C1C2CC=CCC2C(=O)N1SC(Cl)(Cl)Cl` (centres undefined), the activity, negative = inhibition was -6.95% in assay [1] (setting [2]) and 5.29% in [1] (setting [3]). The Potency entry in the assay with 3D7, in the assay on AA1029, in the assay on AS120, with ATS189, in the assay on ATS95 and in the assay with C2A was “inactive” in each case. The Potency result in the assay on CP185, in the assay on CP191, in the assay with CP192, in the assay on CP194 and in the assay with CP201 was “inactive” each time.

As to `CN1CCCC(=C(c2cccs2)c2cccs2)C1`, the activity, negative = inhibition in assay [1] (setting [3]) was -19.2%. The Potency result in the assay on 3D7, in the assay on C2A, in the assay on CP191, with CP192 and in the assay on CP201 was “inactive” throughout.

Turning to `c1ccc2cc(CC3=NCCN3)ccc2c1`, the results for the activity, negative = inhibition in assay [1] (setting [2]) and in assay [1] (setting [3]) were 3.45% and -0.535%, respectively. The Potency entry with 3D7, in the assay with AA1029, with AS120, with ATS189, with ATS95 and in the assay with C2A was “inactive” each time. The Potency result in the assay on CP185, in the assay on CP191, in the assay on CP192, with CP194 and with CP201 was “inactive” in each case.

`CCCC(=O)OC(C(Cl)(Cl)Cl)P(=O)(OC)OC` (centres undefined): the activity, negative = inhibition in [1] (setting [2]) is -16.7%; in [1] (setting [3]), -35.8%. Moreover, the Potency entry in the assay with AA1029, in the assay on AS120, in the assay with ATS189, in the assay with C2A, with CP185 and in the assay with CP191 was “inactive” throughout. Moreover, the Potency entry in the assay on CP192, with CP194 and in the assay with CP201 was “inactive” throughout.

Consider `O=C(NC(=O)c1c(F)cccc1F)Nc1ccc(Cl)c(Oc2ncc(C(F)(F)F)cc2Cl)c1`, for which the activity, negative = inhibition in assay [1] (setting [2]) is 9.79%; in [1] (setting [3]), -1.85%. For the same compound, the Potency entry with 3D7, in the assay on AA1029, with AS120, in the assay with ATS189, in the assay with ATS95 and with C2A was “inactive” in each case. Besides, the Potency entry in the assay on CP185, with CP191, with CP192, in the assay with CP194 and in the assay with CP201 was “inactive” each time.

Turning to `CCC(=O)O[C@@](Cc1ccccc1)(c1ccccc1)[C@@H](C)CN(C)C`, the activity, negative = inhibition was -5.92% in assay [1] (setting [4]) and -0.756% in assay [1] (at 12.8 µM (top of the series), parasite line B). Further, the Potency entry in the assay with 3D7, with AA1029, with AS120, with ATS189, with ATS95 and in the assay on C2A was “inactive” each time. Moreover, the Potency entry in the assay on CP185, in the assay with CP191, with CP192, in the assay on CP194 and in the assay with CP201 was “inactive” each time.

Take `CCOP(=O)(OCC)O/C(=C/Cl)c1ccc(Cl)cc1Cl`: the activity, negative = inhibition in assay [1] (setting [2]) is -27.9%; in [1] (setting [3]), -21.8%. The Potency result in the assay with 3D7, with AA1029, in the assay with ATS189, with ATS95, in the assay with C2A and in the assay on CP191 was “inactive” throughout. In addition, the Potency result in the assay on CP192 and in the assay with CP201 was “inactive” each time.

As to `CCN(CC)C(=O)/C(Cl)=C(\C)OP(=O)(OC)OC`, the results for the activity, negative = inhibition in assay [1] (setting [2]) and in assay [1] (setting [3]) were -6.34% and 3.3%, respectively. Moreover, the Potency result with 3D7, with AA1029, with AS120, in the assay on ATS189, in the assay on ATS95 and with C2A was “inactive” throughout. Also, the Potency entry in the assay on CP185 and in the assay on CP191 was “inactive” each time.

As to `O=c1c2ccccc2[se]n1-c1ccccc1`, in the assay on 7G8, the Potency was 8.91 µM (active). Besides, the Potency entry in the assay on AA1029, with ATS95, with C2A, in the assay on CP192 and in the assay with CP201 was “inactive” each time.

On to `C[C@@H](Cc1ccccc1)NCCC(c1ccccc1)c1ccccc1`, for which the activity, negative = inhibition in assay [1] (setting [4]) was -17.6%. Besides, in the assay on 7G8, the Potency is 4.47 µM (active). For the same compound, the Potency entry with ATS189, with C2A, in the assay on CP192 and in the assay on CP201 was “inactive” each time.

On to `F/C(COc1ccc2c(c1)[nH]c1ccccc12)=C1/CN2CCC1CC2`, for which the Potency in assay [1] (parasite line B) was 10 µM (active); with 7G8, 5.01 µM (active); in the assay on AA1029, 10 µM (active); with AS120 it was 4.47 µM (active); in the assay with ATS95 it was 11.2 µM (active); with CP191, 11.2 µM (active). The Potency entry with CP201 was “inactive”.

Turning to `OC(c1ccccc1)(c1ccccc1)C1CN2CCC1CC2` (centres undefined), the activity, negative = inhibition in [1] (setting [2]) was 2.79%; in assay [1] (setting [3]), -0.359%. The Potency entry in the assay on 3D7, in the assay with AS120, in the assay with ATS189, in the assay on ATS95, in the assay on C2A and in the assay with CP185 was “inactive” throughout. In addition, the Potency entry in the assay on CP192, in the assay on CP194 and in the assay on CP201 was “inactive” in each case.

Take `C[C@H]1CCC[C@H](O)CCCCCc2cc(O)cc(O)c2C(=O)O1`: in [1] (setting [3]), the activity, negative = inhibition is -17.3%. In addition, the Potency entry in the assay with 3D7, in the assay on ATS189, with ATS95, in the assay on C2A, with CP185 and with CP192 was “inactive” throughout. The Potency entry in the assay with CP201 was “inactive”. In the assay with 7G8, the Potency was 12.6 µM (active).

With `c1ccc(C2(N3CCCC3)CCCCC2)cc1`, the Potency in assay [1] (parasite line A) was 12.6 µM (active); with 3D7 it was 12.6 µM (active); in the assay on 7G8, 11.2 µM (active); in the assay with AA1029, 11.2 µM (active); with AS120 it was 11.2 µM (active); with CP185, 12.6 µM (active). Further, the Potency in the assay with CP191 was 11.2 µM (active). Also, the Potency result in the assay on ATS189 and in the assay on C2A was “inactive” in each case.

As for `CCCCCCCCCC(=O)O[C@H]1CC[C@H]2[C@@H]3CCC4=CC(=O)CC[C@]4(C)[C@H]3CC[C@]12C`, the activity, negative = inhibition was 8.28% in assay [1] (setting [2]) and -5.1% in assay [1] (setting [3]). The Potency result in the assay with 7G8, in the assay with AA1029, in the assay with AS120, with ATS189, in the assay with ATS95 and in the assay on C2A was “inactive” throughout. Further, the Potency result with CP185, with CP191, in the assay on CP192, in the assay with CP194 and in the assay on CP201 was “inactive” in each case.

(Values after PubChem BioAssay (NCATS).)
